Assay results: the supplement of paper PMC10681739

Legend:
[1] = target: T1, ETS1 (UniProt P14921); experiment: ETS1 binding intensity (PBM fluorescence), ETS1 alone (arbitrary fluorescence units); higher = stronger binding; conditions: ETS1 concentration 1 nM; RUNX1 concentration 0 nM
T1 sequence: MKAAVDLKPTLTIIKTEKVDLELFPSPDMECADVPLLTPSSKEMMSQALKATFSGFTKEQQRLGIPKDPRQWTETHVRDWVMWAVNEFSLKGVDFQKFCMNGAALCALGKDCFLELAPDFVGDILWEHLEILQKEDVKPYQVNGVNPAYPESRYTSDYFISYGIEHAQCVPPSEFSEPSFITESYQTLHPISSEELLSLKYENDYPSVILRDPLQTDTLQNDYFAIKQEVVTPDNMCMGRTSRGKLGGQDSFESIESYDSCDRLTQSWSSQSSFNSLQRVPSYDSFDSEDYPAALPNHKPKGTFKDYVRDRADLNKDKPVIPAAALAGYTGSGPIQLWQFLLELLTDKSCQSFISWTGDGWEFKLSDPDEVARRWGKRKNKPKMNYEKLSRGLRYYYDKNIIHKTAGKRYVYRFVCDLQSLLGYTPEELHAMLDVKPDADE

[2] = target: RUNX1 (UniProt Q01196); experiment: RUNX1 binding intensity (PBM fluorescence), RUNX1 alone (arbitrary fluorescence units); higher = stronger binding; conditions: RUNX1 concentration 2 nM; ETS1 concentration 0 nM
Description: (§1)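 Cooperative gcPBM on 36-bp genomic probes with neighbouring ETS1 and RUNX1 sites. Recombinant human RUNX1 (2 nM) was incubated alone or with ETS1 (25 nM) and detected with anti-RUNX1 antibody plus Alexa488 secondary. Values are medians over 4 replicate spots; the RUNX1+ETS1 data were normalised to the RUNX1-only data. The probes sit in constant array flanks that are not printed.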

[3] = target: T1, ETS1; experiment: ETS1 binding intensity (PBM fluorescence) in presence of RUNX1, normalised to ETS1-only experiment (arbitrary fluorescence units); higher = stronger binding; conditions: ETS1 concentration 1 nM; RUNX1 concentration 25 nM
[4] = target: RUNX1 (UniProt Q01196); experiment: RUNX1 binding intensity (PBM fluorescence) in presence of ETS1, normalised to RUNX1-only experiment (arbitrary fluorescence units); higher = stronger binding; conditions: RUNX1 concentration 2 nM; ETS1 concentration 25 nM
Description: as §1
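For RUNX1 binding intensity (PBM fluorescence) in presence of ETS1, normalised to RUNX1-only experiment in this document: Full-length recombinant human ETS1 or RUNX1 bound to double-stranded 36-bp genomic probes on microarrays, detected by protein-specific primary antibody and Alexa488 secondary, spot fluorescence as median of four replicate spots.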
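For RUNX1 binding intensity (PBM fluorescence), RUNX1 alone in this document: Full-length recombinant human RUNX1 bound to double-stranded 36-bp genomic probes on a high-density microarray, scored as Alexa488 fluorescence per spot via anti-RUNX1 antibody, median of four replicate spots.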

RUNX1, sequence (Q01196 whole entry): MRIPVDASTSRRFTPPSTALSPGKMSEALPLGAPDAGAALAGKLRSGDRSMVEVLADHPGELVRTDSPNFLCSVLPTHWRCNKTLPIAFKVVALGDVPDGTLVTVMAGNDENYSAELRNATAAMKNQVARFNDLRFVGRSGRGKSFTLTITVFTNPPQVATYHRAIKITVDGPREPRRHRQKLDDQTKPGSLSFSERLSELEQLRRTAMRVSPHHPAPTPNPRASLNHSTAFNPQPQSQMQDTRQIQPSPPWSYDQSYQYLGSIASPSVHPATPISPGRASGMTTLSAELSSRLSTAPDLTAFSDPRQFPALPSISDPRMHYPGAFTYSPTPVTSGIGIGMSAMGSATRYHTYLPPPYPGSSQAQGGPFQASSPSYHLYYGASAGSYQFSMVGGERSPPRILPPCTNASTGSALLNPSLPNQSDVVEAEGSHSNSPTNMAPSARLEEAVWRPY

| Sequence | ETS1 binding intensity [1] | RUNX1 binding intensity [2] | ETS1 binding intensity [3] | RUNX1 binding intensity [4] |
| --- | --- | --- | --- | --- |
| CTTCATCAACCCATCCTGTCTTGTGGTTAAGTCAAG | 392 | 4120 | 1700 | 6360 |
| AACATCCTGTGTAAAGAGAATTGAATGTGGTTTTCT | 559 | 821 | 1360 | 2600 |
| GAGTGACTGCTAACGGATGTGTGGTTTCTTTAGTTT | 2000 | 926 | 6590 | 1470 |
| AGTCTCGTTTCCTGTGCGCTGTGGCCACCTGGCAGC | 1110 | 716 | 1050 | 1790 |
| ACCCTACTTCCGTTGCTGTGTTGCGGAGGTGACCTA | 1210 | 844 | 1240 | 1700 |
| TGCCTCCTCGTCACAGGATGTGGTCGCTGCACCCTG | 5200 | 788 | 16000 | 1700 |
| CTGAGACCTCGGGCAGGATGTGGCTTCCCCAGAGTT | 4700 | 684 | 7460 | 1180 |
| GCTTCTGAGGAAGTGCGTTCTGTGGGTAGGTGGAGT | 677 | 834 | 1000 | 918 |
| CACTGCGGAAGCAGTGTAGAGAGGTGGTTATCAGTG | 707 | 784 | 680 | 921 |
| GACCACTTCCTTTCTGTGTTTTGTGGTTTCACAACT | 555 | 2430 | 1650 | 9060 |
| CTTGTGCCTACATCCTGTAGCTGTGGTTTAGGGACG | 1420 | 887 | 6810 | 2050 |
| AACCTCCGACTTCCGGCCGCGCAGCGGTGGGCTGAG | 3900 | 678 | 4280 | 1970 |
| ACAAAACAAACACATCCCCCAAACCGCCAAACTACA | 606 | 1310 | 627 | 1300 |
| TTATTTCCGGTGTTGATCTTTTTAGTGGTACCAGGC | 3400 | 1070 | 3640 | 2990 |
| CAGAAAAGGCAGGAAGTGGTACAAACCACAAAAGGC | 5820 | 1320 | 49600 | 8000 |
| GAGCAGGAAGCACCCCCAGCACAGGCCTGCGGTGAG | 438 | 741 | 1350 | 911 |
| TTTTATCCTTCCTTTTTTGTTCTTTGTGGTGGAGGT | 465 | 1840 | 521 | 2040 |
| CAATGGATGGCCACATCCTCACCACAAACTGAGTCA | 368 | 939 | 647 | 1360 |
| TGCAATTGGCAGACAGGAAACCGCGGCGTTTTCTGG | 5340 | 764 | 13500 | 1440 |
| TGCGAGCACCCGGAAGCCGCTTGCGGGCTCCCGGAG | 2840 | 701 | 5620 | 999 |

| Sequence | ETS1 binding intensity [1] | RUNX1 binding intensity [2] | ETS1 binding intensity [3] | RUNX1 binding intensity [4] |
| --- | --- | --- | --- | --- |
| GAGCTGCTCCGGAAGGGTGGTGTGTGGTCAACCTTG | 759 | 876 | 1520 | 1050 |
| CCCCTATATCACAGGATGCCGCAAACTAGTAACAGG | 1610 | 827 | 2210 | 993 |
| CAGGCACACATCCGGGAGCGGCCTGCGCCGCAAGGC | 608 | 773 | 661 | 1560 |
| GTTTCCACTTCCTGCTGTGCAGCAGTACCACCAAGA | 1000 | 992 | 1030 | 2800 |
| GCCCAATTCCCGAATCCGGTCTGCGGCGCGCTCGGG | 583 | 768 | 507 | 1170 |
| CTGTGCGAGGCAGGATGTGGTCTCCCGCCACCAGGG | 5450 | 788 | 13800 | 3160 |
| CAACTTCCGGGGCCGGTTGCCTGGCAACCGCAGGAG | 812 | 965 | 3940 | 3790 |
| TGAGTCACAGAGACAGGATGTGGTGCAGGGGGTATT | 7580 | 718 | 13500 | 1030 |
| GCTTCTTCCGGCCGGGCCGAGAGGTGGTTACATTCG | 683 | 792 | 700 | 1940 |
| GCTGTGCCGGCAGGATGTGGTCTTTGGTTTCTGTTT | 5560 | 850 | 12300 | 3250 |
| AACTTCCTCCGCGCGGGGCCACTGCTACCACAAAGG | 373 | 1070 | 588 | 2540 |
| TGGGGAGGCAGGAAACGGGCCTTGTGGTTGGGGGGT | 4210 | 770 | 16900 | 1020 |
| TCCAGGATGTGGGATGCCGTGCTGTACCGCATGTCA | 498 | 652 | 1030 | 1160 |
| CCCGACTTCCGCCGCTGGTGGCCACCCGCAGGTAGT | 732 | 789 | 1050 | 2050 |
| GCAGAAACAGGAAGAGACAGGGCTGACCGCAGCAGG | 1290 | 1230 | 6300 | 2340 |
| GCCCCTAAACCGGATGCGGCAGCCACCGCGGACCCC | 9010 | 1290 | 16600 | 3550 |
| CCCAGGCTTCCGGGTTGAATATGTGGGCTGAGGCGA | 455 | 819 | 415 | 1420 |
| AATCATTTCCTGCCCTAACGTTTGTGGTCTGCCTAG | 728 | 832 | 1720 | 2760 |
| ACCTGAGCAGGAAGTAGCTGAGGTCGCGGTGCAGCA | 2940 | 730 | 3750 | 1080 |
| TGGCTGTGAGCTGCAGGATGTGGTCAGGAGAGGAAG | 2180 | 804 | 19700 | 2310 |
